Test results published in PubChem BioAssay AID540333 (Southern Research Specialized Biocontainment Screening …, 2011).
The whole screen tested about 10,000 compounds, of which about 320 (3.2%) were called active. What follows is part of a selection rich in actives, with near analogues and random picks from the rest. Unmarked numbers belong to inactive results. Cut-off read from the data, not from the text of the source: active = CPE inhibition mostly above about 9.1% (no sharp cut-off); inactive = mostly below about 7.2%.

Assay: Dengue virus cytopathic effect inhibitors, cell-based, CPE readout, HTS (AID 540333)
Settings: Dengue virus CPE inhibition in host cells, at 20 µM; stronger effect = higher value
In the case of `O=C(O)c1cccc(-c2nc3ccccc3[nH]2)c1`, the CPE inhibition was 0.345%.
Compound `CC1CCCCC1NC(=S)NC(=O)c1ccccc1Br` (stereo not given) has a CPE inhibition of 0.915%.
For `Cc1cc(C)c2[nH]c(=O)c(CN(Cc3cccs3)C(=S)NCc3ccco3)cc2c1`, the CPE inhibition was 4.37%.
`O=C(C[n+]1cccc(CNC(=O)c2ccc(OC(F)F)cc2)c1)Nc1cccc(C(F)(F)F)c1` gave a CPE inhibition of 0.165%.
With `Cn1cc(C(=O)N2CCc3ccccc32)cn1` the CPE inhibition was “inactive”.
With `COc1cc(NC(=O)CN2CCC(C)CC2)c(C)cc1[N+](=O)[O-]` the CPE inhibition was “inactive”.
For `CCC(C)Sc1nnc(CNC(=O)C23CC4CC(CC(C4)C2)C3)n1C1CCCCC1` (stereo not given), the CPE inhibition was 12.2% (active).
For `Cc1ccc(NC(=O)CSc2nn(-c3ccc(Cl)cc3)c(=S)s2)cc1S(=O)(=O)N(C)C`, the CPE inhibition was 2.52%.
With `CN(C)S(=O)(=O)c1cccc(NC(=O)CCSc2ccc(Cl)cc2)c1` the CPE inhibition was “inactive”.
In the case of `COc1ccc(-c2nn(-c3ccccc3)cc2/C=C(/C#N)C(N)=O)cc1[N+](=O)[O-]`, the CPE inhibition was “inactive”.
In the case of `CC(C)CC(=O)NC1(C(F)(F)F)C(=O)N(CC(C)C)C2=C1C(=O)CC(C)(C)C2` (stereo not given), the CPE inhibition was “inactive”.
`CCc1nnc(N/N=C/c2cccs2)n1N` gave a CPE inhibition of 2.18%.
`O=S(=O)(NC1CCCCC1Oc1ccccc1)c1ccccc1` (stereo not given) showed a CPE inhibition of 3.28%.
In the case of `O=C(O)CCCCCN1C(=O)/C(=C\c2ccncc2)SC1=S`, the CPE inhibition was 14.8% (active).
`COc1ccc(Cl)cc1NC(=O)CNc1ccccc1F` gave a CPE inhibition of 0.95%.
Compound `CN(CC(=O)Nc1ccc(F)cc1)c1ccc(S(=O)(=O)N2CCCCC2)cc1[N+](=O)[O-]` has a CPE inhibition of 2.78%.
Work on `Oc1c(C=C2N=c3ccccc3=N2)sc(=S)n1C1CCCC1` yielded a CPE inhibition of 0.885%.
With `CCCCC1=CC2=CC(=O)C(C)(OC(=O)CC)C(=O)C2=CN1C1CCCC1` (stereo not given) the CPE inhibition was 20.9% (active).
With `COc1ccc(CCNC(=O)c2ccccc2N(C)S(=O)(=O)c2ccccc2)cc1` the CPE inhibition was “inactive”.
In the case of `S=C(Nc1ccc(OCc2ccccc2)cc1)Nc1cccc(Cl)c1Cl`, the CPE inhibition was 0.45%.
Work on `CC1(C)C(C=C(Cl)Cl)C1C(=O)N(Cc1cccc(Cl)c1)C1CCS(=O)(=O)C1` (stereo not given) yielded a CPE inhibition of 0.525%.
For `COC(=O)[C@@]1(Cc2ccc(F)cc2)[C@H]2c3cc(C(=O)N(C)C)n(CCc4ccc(OC)c(Br)c4)c3C[C@H]2CN1C(=O)c1ccccc1`, the CPE inhibition was 21.7% (active).
In the case of `Cc1ccc(S(=O)(=O)NCCC(c2ccccc2)c2ccco2)cc1` (stereo not given), the CPE inhibition was “inactive”.
In the case of `CC(C)c1ccccc1NC1=CC(=O)CC(C)(C)C1`, the CPE inhibition was 1.06%.
For `CCn1c(O)c(N=NC(=O)c2ccc(CSc3nncn3C)cc2)c2ccccc21`, the CPE inhibition was “inactive”.
In the case of `CCCCCCNC(=O)CC(NS(=O)(=O)c1ccc(OC)cc1)C(C)C` (stereo not given), the CPE inhibition was 0.025%.
With `CCCSc1nnc(CNC(=O)C23CC4CC(CC(C4)C2)C3)n1Cc1ccccc1` the CPE inhibition was 7.14%.
In the case of `N/C(=N\OCC(=O)Nc1ccccc1)c1nonc1N`, the CPE inhibition was 0.24%.
In the case of `CCC(=O)OC1(C)C(=O)C=C2C=C(CCCC(=O)OC)OC=C2C1=O` (stereo not given), the CPE inhibition was “inactive”.
Work on `S=C(Nc1ccc(Oc2ccccc2)cc1)NC1CCCCCC1` yielded a CPE inhibition of 0.02%.
For `COc1ccccc1N(CC(=O)N/N=C/c1c(O)ccc2ccccc12)S(C)(=O)=O`, the CPE inhibition was 0.02%.
Compound `S=C(NCC1CCCO1)Nc1ccc(Cl)cc1` (stereo not given) has a CPE inhibition of 0.15%.
With `Cc1nc2ccc(C(=O)O)cc2nc1C` the CPE inhibition was 0.025%.
`CCOC(=O)c1c(NC(=O)CN2C(=O)NC3(CCCCC3)C2=O)sc(C)c1-c1ccc(C)cc1` gave a CPE inhibition of 9.96%.
`O=C(c1cc([N+](=O)[O-])ccc1N1CCCCC1)N1CCCC1` showed a CPE inhibition of 0.545%.
With `CC(NC(=O)COC(=O)[C@@H]1CCCN1S(=O)(=O)c1ccccc1F)C12CC3CC(CC(C3)C1)C2` (stereo not given in full) the CPE inhibition was “inactive”.
In the case of `O=C(CSc1nc2ccccc2s1)Nc1cc(S(=O)(=O)N2CCOCC2)ccc1O`, the CPE inhibition was “inactive”.
For `CCc1ccc(OCC(=O)NC(NC(=S)Nc2ccccc2OC)C(Cl)(Cl)Cl)cc1` (stereo not given), the CPE inhibition was 12.2% (active).
In the case of `CCOc1ccc(/C=N/OCC(=O)NC(c2ccccc2)c2ccccc2)cc1`, the CPE inhibition was 13.1% (active).
In the case of `COc1cc(/C=C2/C(=O)NN(c3cccc(F)c3)C2=O)ccc1OC(=O)c1ccco1`, the CPE inhibition was 3.78%.
In the case of `CCOC(=O)c1ccc(-c2ccc(/C=N/NC(=O)CN(c3ccccc3Cl)S(C)(=O)=O)o2)cc1`, the CPE inhibition was 12.9% (active).
`O=C(/C=C/c1cccc(Cl)c1)NCc1ccncc1` gave a CPE inhibition of 0.12%.
For `COc1ccccc1-c1coc2cc(OCC(=O)OCc3ccccc3)ccc2c1=O`, the CPE inhibition was “inactive”.
Compound `O=C(CNC(=O)C12CC3CC(CC(C3)C1)C2)N1CCN(S(=O)(=O)/C=C/c2ccccc2)CC1` has a CPE inhibition of 0.155%.
With `CC(C)(Oc1ccc(Cl)cc1)C(=O)N(Cc1ccccc1)c1ccccn1` the CPE inhibition was 11% (active).
With `CCC(=O)N/N=C(\C)CC(=O)Nc1ccccc1-c1ccccc1` the CPE inhibition was “inactive”.
In the case of `CC(=O)c1c(C)[nH]c(C(=O)Nc2nc(-c3ccc(Cl)cc3)cs2)c1C`, the CPE inhibition was 26.9% (active).
For `O=C1CN(C(=O)CSc2nnc3ccccn23)c2ccccc2N1`, the CPE inhibition was 0.845%.
For `O=C1S/C(=C/c2ccccc2)C(=O)N1CC(O)Cn1c2ccccc2c2ccccc21` (stereo not given), the CPE inhibition was 16.2% (active).
With `COc1ccc(N=Cc2cc3c(cc2O)OC(N)=C(C#N)C3c2ccccc2)cc1` (stereo not given) the CPE inhibition was 13.1% (active).
With `C=CCc1ccc(OCCOc2cccc3cccnc23)c(OC)c1` the CPE inhibition was 1.16%.
With `Cc1cc(C)nc(N/N=C/C2=C(N3CCOCC3)C(=C/c3ccccc3)/CC2)n1` the CPE inhibition was 9.78% (active).
In the case of `O=C(NC1(C(F)(F)F)NC(=O)N(CCc2ccccc2)C1=O)C1CC1` (stereo not given), the CPE inhibition was “inactive”.
`Cc1cccc(-n2c(C)cc(/C=C3\C(=N)N4N=C(CC(C)C)SC4=NC3=O)c2C)c1` gave a CPE inhibition of 0.575%.
In the case of `COC(=O)c1c(NC(=O)C2C3C=CC(CC3)C2C(=O)O)sc(C)c1C` (stereo not given), the CPE inhibition was “inactive”.
Work on `COc1ccc(N(C(=O)C2COc3ccccc3O2)C(C(=O)NC2CCCCC2)c2ccccc2)cc1OC` (stereo not given) yielded a CPE inhibition of 4.27%.
In the case of `O=C(COc1ccccc1[N+](=O)[O-])N/N=C/c1cccs1`, the CPE inhibition was “inactive”.
For `O=C(CCSCCc1ccccn1)Nc1c(F)c(F)c(F)c(F)c1F`, the CPE inhibition was “inactive”.
`Cc1ccc(N/N=C(\C#N)C(N)=S)c(C)c1` showed a CPE inhibition of 4.94%.
For `CC(C)OC(=O)c1c(NC(=O)CCC(=O)O)sc2c1CCCCC2`, the CPE inhibition was “inactive”.
